Data taken from PubChem BioAssay (EPA / NIEHS).
Some compounds were tested as several samples or in several runs, with calls that do not always agree. Activity calls are given as the source filed them. The calls were made as follows: active = hit-call score of the fitted dose curve at least 0.9, where 1 is the maximum; inactive = score below 0.9.

read-out: CD69, CD69 (gene 969); experiment: BSK_LPS_CD69: BioMAP Diversity Plus: LPS Assay for CD69 Biomarker Activity (AID 2284303); conditions: primary human HUVEC with PBMC
Method: BSK_LPS is a cell-based, multiplexed-readout assay that uses umbilical vein endothelium and peripheral blood mononuclear cells, a human vascular primary cell co-culture, with measurements taken at 24 hours after chemical dosing in a 96-well plate.BSK_LPS_CD69 is an assay component measured in the BSK_LPS assay. It measures CD69 antibody related to regulation of gene expression using ELISA technology.Data from the assay component BSK_LPS_CD69 was analyzed at the endpoint, BSK_LPS_CD69, in the positive analysis fitting direction relative to DMSO as the negative control and baseline of activity. Using a type of binding reporter, gain or loss-of-signal activity can be used to understand protein changes. To generalize the intended target to other relatable targets, this assay endpoint is annotated to the 'cytokine' intended target family, where the subfamily is 'inflammatory factor'.
The levels of cell surface (or secreted, indicated by the prefix "s") biomarker endpoints were measured by ELISA. Overt cytotoxicity to cells in confluent adherent cultures (all systems other than the BT system) was assessed by measuring total protein levels using sulforhodamine B (SRB) staining in parallel cultures at the time of biomarker measurements, indicated as SRB endpoints. For proliferation assays for adherent cell types, individual cell types are cultured at sub-confluence and relative cell numbers quantified by SRB staining at time points optimized for each system (48 h: 3C and CASM3C systems; 72 h: BT and HDF3CGF systems; 96 h: SAg system). SRB was performed by staining cells with 0.1% SRB after fixation with 10% TCA and reading wells at 560 nm.Viability and proliferation of PBMC (T cells) was quantified by Alamar Blue reduction for the SAg and BT systems. For PBMC viability (referred to as PBMC Cytotoxicity within the assay endpoint names), cells were plated (75,000/well in a 96-well plate) and then chemical samples added for 1 h before addition of activators, SEB and TSST-1 (20 ng/mL final concentration each). Cells were incubated for 90 h. Then, Alamar Blue (20 uL/well) (Invitrogen, Cat DAL1100) was added for 6 h, and the plates were read with a fluorescence microplate reader at 546/580 nm (excitation/emission). For PBMC proliferation, cells were plated and activated as above but incubated for only 16 h prior to addition of Alamar Blue. Plates were read after 6 h.

Compound | outcome | AC50
O=C(Cl)C(F)(F)C(F)(F)C(F)(F)C(=O)Cl | inactive | –
FC(F)(F)C(F)(F)C(F)(F)C(F)(F)C(F)(F)C(F)(F)I | inactive | –
FC(F)C(F)(F)COCC1CO1 (stereo unspecified) | inactive | –
FC(F)(F)COC(OCC(F)(F)F)OCC(F)(F)F | inactive | –
O=S(=O)(O)CCC(F)(F)C(F)(F)C(F)(F)C(F)(F)C(F)(F)C(F)(F)F | inactive | 9.47 µM (active)
C[Si](C)(C)C(F)(F)C(F)(F)C(F)(F)F | inactive | –
FC(F)=C(F)C(F)(F)C(F)(F)C(F)(F)C(F)(F)C(F)(F)C(F)(F)F | inactive | –
NCC(F)(F)C(F)(F)C(F)(F)C(F)(F)F | inactive | –
OCCC(F)(F)C(F)(F)C(F)(F)C(F)(F)F | inactive | –
OC(O)(C(F)C(O)(O)C(F)(F)F)C(F)(F)F | inactive | –
